Measured values: the supplement of paper PMC7411054

tested on: HepG2-TP53BP1-CLTA; test: phenotypically active (imaging signature differs from DMSO and reproducible) at any of 0.3-9 uM (binary (1 = active, 0 = inactive)); higher = active; conditions: treatment time: 24 h
How it was run: (§1)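 Two criteria together defined phenotypic activity: deviation and reproducibility. Deviation meant ≥3 of 4 wells beyond the 95th percentile of Euclidean distances in solvent control wells, and reproducibility meant a median replicate Pearson correlation above the 95th percentile of non-replicates. Wells had been treated for 24 h at 0.3, 1, 3 or 9 µM in fifteen gene-edited A549, HepG2 and WPMY1 reporter lines before live imaging.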

SMILES	phenotypically active
O=c1[nH]cnc2c1ncn2[C@H]1CC[C@@H](CO)O1 [Didanosine]	0 (inactive)
CC(c1cc2ccccc2s1)N(O)C(N)=O (centres undefined) [zileuton]	0 (inactive)
COc1ccc2[nH]c(S(=O)Cc3ncc(C)c(OC)c3C)nc2c1 (centres undefined) [omeprazole]	0 (inactive)

tested on: HepG2-TUBA1B-RELA; test: as above; conditions: treatment time: 24 h
How it was run: as §1

SMILES	phenotypically active
O=P(O)(O)C(O)(Cc1cccnc1)P(=O)(O)O [risedronate]	0 (inactive)
O=C(CCc1ccc(O)cc1)c1c(O)cc(O)cc1O[C@@H]1O[C@H](CO)[C@@H](O)[C@H](O)[C@H]1O [Phloridzin]	0 (inactive)
CC(C)NCCCC1(C(N)=O)c2ccccc2-c2ccccc21 [indecainide]	0 (inactive)
COc1c2occc2cc2ccc(=O)oc12 [methoxsalen]	0 (inactive)
CC(=O)N[C@@H](CC(=O)O)C(=O)N[C@@H](CCC(=O)O)C(=O)O [Spaglumic acid]	0 (inactive)
OCC(CO)N[C@H]1C[C@](O)(CO)[C@@H](O)[C@H](O)[C@H]1O [Voglibose]	0 (inactive)
CCOc1ccccc1OCCN[C@H](C)Cc1ccc(OC)c(S(N)(=O)=O)c1 [tamsulosin]	0 (inactive)
O=C1NC(=O)/C(=C\c2cccc(C(F)(F)F)c2)S1	0 (inactive)
NS(=O)(=O)c1cc(Cl)c(Cl)c(S(N)(=O)=O)c1 [diclofenamide]	0 (inactive)
CN1CCN2c3ncccc3Cc3ccccc3C2C1 (centres undefined) [Mirtazapine]	0 (inactive)
O=C1N(c2ccccc2)c2ccccc2C1(Cc1ccncc1)Cc1ccncc1 [linopirdine]	0 (inactive)
